# Assay results published in PubChem BioAssay AID588591 (National Center for Advancing Translational Sciences (NCATS), 2011).
# The campaign covered roughly 390,000 compounds. About 4,700 (1.2%) were called active. Another 4% or so got no clear call; they are omitted. The call rests on the fitted dose curve; in most records, active means well fitted inhibition curve with a large enough effect; inconclusive means small, poorly fitted or top-dose-only effect, or another doubt; inactive means no such curve, though single readings can be large or run the other way. The entries come from a sample that favours actives as a whole.
# Target: DNA polymerase eta (Homo sapiens) (UniProt Q9Y253)
# Sequence (Q9Y253 whole entry, looked up): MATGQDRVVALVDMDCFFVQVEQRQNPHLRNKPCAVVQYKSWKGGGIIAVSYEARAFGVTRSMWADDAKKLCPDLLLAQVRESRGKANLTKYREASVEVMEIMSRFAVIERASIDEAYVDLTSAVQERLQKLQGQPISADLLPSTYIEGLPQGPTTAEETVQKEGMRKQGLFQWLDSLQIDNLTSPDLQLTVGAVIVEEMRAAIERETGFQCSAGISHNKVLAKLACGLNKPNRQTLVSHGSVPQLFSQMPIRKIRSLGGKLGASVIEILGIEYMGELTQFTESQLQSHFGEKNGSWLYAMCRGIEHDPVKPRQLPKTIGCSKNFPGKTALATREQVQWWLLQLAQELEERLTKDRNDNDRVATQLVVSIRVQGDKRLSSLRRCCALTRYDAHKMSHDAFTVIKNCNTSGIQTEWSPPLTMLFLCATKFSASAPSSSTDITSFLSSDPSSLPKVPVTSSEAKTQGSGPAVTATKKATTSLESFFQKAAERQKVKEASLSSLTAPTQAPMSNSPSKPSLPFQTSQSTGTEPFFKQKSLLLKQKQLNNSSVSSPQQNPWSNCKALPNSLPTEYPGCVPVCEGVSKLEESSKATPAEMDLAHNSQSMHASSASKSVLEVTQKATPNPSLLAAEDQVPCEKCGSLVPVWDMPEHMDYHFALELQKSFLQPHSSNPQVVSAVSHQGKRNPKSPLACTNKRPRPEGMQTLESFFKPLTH
# Assay: qHTS for Inhibitors of Polymerase Eta
# Conditions: recombinant Pol eta, fluorescent DNA replication assay; series mostly up to 114 µM; activity change, negative = inhibition: at the top concentration
# Method in brief: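 Pol eta (10 nM) was preincubated with compounds for 15 min at room temperature, after which fluorescent replication substrate (50 nM final) was added to start the reaction. Fluorescence was read kinetically at 0 and 10 min.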
# On the % scale 0 is the no-effect control and ±100 the full control effect; potency means the concentration at half of the fitted maximal effect.
Compound,"activity change, negative = inhibition",Potency
CCOc1ccc(CCNC(=O)CN(c2ccc(C)cc2)S(=O)(=O)N(C)C)cc1OCC,-20.3% (inactive),
Cc1ccc(N(Cc2cc(=O)[nH]c3ccccc23)C(=O)CCl)cc1,,56.2 µM (active)
Cc1ccc(-n2ncc3c(=O)n(Cc4cccc(C(F)(F)F)c4)cnc32)cc1C,-8.19% (inactive),
CCCCOc1ccc(CNC(=O)c2ccc3c(c2)N(C)C(=O)C2CCCCN32)cc1 (centres undefined),-10% (inactive),
CCCCc1nn2c(=O)cc(COC(=O)c3ccccc3NC(=O)C(C)(C)C)nc2s1,-9.36% (inactive),
Cc1ccc(Cn2c(C)nc3c(c2=O)c2nc4ccccc4nc2n3Cc2ccco2)cc1,,22.4 µM (active)
CCN(C(=O)c1sc2cc(OC)ccc2c1Cl)c1ccccc1,-18.2% (inactive),
O=C(NCCc1ccc(Cl)cc1)c1ccc2c(c1)N(Cc1ccc(F)cc1)C(=O)CS2,-21.8% (inactive),
O=C(c1ccc(CS(=O)Cc2ccccc2Cl)o1)N1CCN(c2ccccc2)CC1 (centres undefined),-11% (inactive),
CSc1ccc(CCNC(=O)c2cnn(-c3ccccc3)c2-n2cccc2)cc1,-21.5% (inactive),
COc1cc(OC)c(NC(=O)c2cc(S(=O)(=O)N3CCCC3)cn2C)cc1Cl,-11.9% (inactive),
COc1ccc(N(CC(=O)NCCc2ccc(Cl)cc2)S(=O)(=O)c2c(C)nn(C)c2C)cc1,-14% (inactive),
CCc1ccc(-n2nc(C)c3c(C)cc(=O)n(CC(=O)Nc4ccc(F)cc4C)c32)cc1,4.22% (inactive),
CCOc1ccc(NC(=O)c2ccc(CSc3nnnn3C)cc2)cc1,-16.2% (inactive),
CCOC(=O)c1c(C)[nH]c(C)c1S(=O)(=O)N1CCCC(C(=O)NCc2ccccc2Cl)C1 (centres undefined),-11.4% (inactive),
O=C(Nc1ccc(-c2ccc3nncn3n2)cc1)C1CCCCC1,-13.9% (inactive),
Cn1c(=O)[nH]c(=O)c2c1nc(NCCc1ccccc1)n2Cc1ccc(F)cc1,-20.1% (inactive),
COc1ccc(C2=CC(c3ccccc3Cl)n3nc(-c4ccc(Cl)cc4)nc3N2)cc1 (centres undefined),-22.5% (inactive),
O=C(c1cc2c(s1)CCC2)N1CCN(c2ccccc2)CC1,,10 µM (active)
CCNC(=O)c1sccc1-n1cccc1,-13.4% (inactive),
N#Cc1ccc(/C=C2\CCn3c2nc2cc(C(=O)O)ccc2c3=O)cc1,-14.4% (inactive),
CCc1ccc(NS(=O)(=O)c2ccc3[nH]cc(C(=O)NCCc4cccc(C)c4)c(=O)c3c2)cc1,-14.7% (inactive),

Compound,"activity change, negative = inhibition",Potency
COc1ccccc1N1CC(C(=O)Nc2nnc(SCC(=O)NCC3CCCO3)s2)CC1=O (centres undefined),-20% (inactive),
O=C(CSc1oc(-c2ccccc2)nc1S(=O)(=O)c1ccc(Br)cc1)NC1CCCCC1,0.104% (inactive),
C#CCOCCOCCOCCNc1nc(N2CCN(C(=O)C([C@@H](C)CC)n3cc(C(N)COC(=O)C(F)(F)F)nn3)CC2)nc(N2CCN(C(=O)[C@H](Cc3ccc(O)cc3)n3cc(C(N)[C@H](C)CC)nn3)CC2)n1 (some centres undefined),-12% (inactive),
COc1cccc(NC(=O)CSc2cc(=O)n(C)c3ccc(Cl)cc23)c1,-11.1% (inactive),
Cc1c(CCC(=O)N[C@@H](CC(C)C)C(=O)O)c(=O)oc2c(C)c3oc4c(c3cc12)CCCC4,-9.53% (inactive),
Cc1ccccc1-c1nc2scc(CCNC(=O)C(=O)Nc3ccc(F)cc3F)n2n1,-18.1% (inactive),
O=C(OCC(=O)c1cccs1)c1ccc([N+](=O)[O-])o1,,inactive
Cc1c(CC(=O)N2CCN(C(=O)C3COc4ccccc4O3)CC2)c(=O)oc2c(O)c(O)ccc12 (centres undefined),,2 µM (active)
COC(=O)c1ccc(-c2nc3cc(NC(C)=O)ccc3o2)cc1,0.0029% (inactive),
CN(Cc1ccco1)S(=O)(=O)c1nnc(NC(=O)c2ccccc2)s1,-18.2% (inactive),
CCC1=Nc2cc(C(=O)NCCCOC(C)C)ccc2Sc2ccc(C)cc21,-13.6% (inactive),
COc1ccccc1C(=O)N/C(=C/c1ccco1)C(=O)Nc1ccc(C(=O)O)cc1,,17.8 µM (active)
Cc1cc(C)c2oc(C(=O)Nc3ccc(S(=O)(=O)N4CCCCCC4)cc3)cc(=O)c2c1,-9.78% (inactive),
COc1ccccc1CNC(=O)C(=O)NCC(c1cccs1)S(=O)(=O)c1cccs1 (centres undefined),-12.4% (inactive),
O=C(Nc1ccc(F)cc1)c1cc2c(s1)CCCC2,-15% (inactive),
COc1ccc(NC(=O)c2ccco2)cc1NC(=O)COc1ccc(C)c(C)c1,,89.1 µM (active)
COc1ccc(CCNCc2c(C(=O)O)c(C)n(Cc3cccc(C)c3)c2C)cc1OC,-19.4% (inactive),
C=CCOC(=O)C1=C(C)NC(SCC(=O)OCC)=C(C#N)C1c1ccc(C)cc1 (centres undefined),,17.8 µM (active)
COc1cccc(NC(=O)CN(C)C(=O)c2cc(Cl)nc3ccccc23)c1,-1.6% (inactive),
CCOC(=O)c1cc2c(=O)n3ccccc3nc2n(CC2CCCO2)c1=NC(=O)c1ccccc1F (centres undefined),-16.5% (inactive),
N#Cc1c(-c2ccccc2)nc(SCc2cccc(C(F)(F)F)c2)[nH]c1=O,,89.1 µM (active)
Cc1cc(-c2n[nH]c(=S)n2/N=C/C(Br)=C/c2ccccc2)n[nH]1,,14.1 µM (active)

Compound,"activity change, negative = inhibition",Potency
CCc1nnc(NC(=O)Cc2cccs2)s1,,35.5 µM (active)
Cc1cc(C)cc(NC(=O)Cc2csc(C)n2)c1,-1.34% (inactive),
CCOc1ccc(S(=O)(=O)N2CCC(C(=O)NCc3ccccn3)CC2)cc1Cl,2.78% (inactive),
CC(=O)Nc1cc(C(=O)NCc2ccc(F)cc2)ccc1Sc1ccc(F)cc1,-24.5% (inactive),
CCCCc1nn2c(=O)cc(COC(=O)c3cccc(NC(=O)COc4ccccc4)c3)nc2s1,-13.7% (inactive),
COc1ccc2oc(=O)c(-c3cn4c(n3)sc3cc(OC)ccc34)cc2c1,-9.11% (inactive),
COCCNC(=S)Nc1cc(S(=O)(=O)N2CCOCC2)ccc1N1CCCCC1,-3.75% (inactive),
Cc1ccc(C)c(N2CCN(CCCNC(=O)Nc3ccc(Cl)cc3)CC2)c1,-17.8% (inactive),
O=C(O)c1ccc2c(c1)C(=O)N(c1ccc(/C=C/C(=O)c3ccccc3)cc1)C2=O,,22.4 µM (active)
Cc1cc(C)c(C(=O)CSc2nc(C)cc(=O)[nH]2)c(C)c1,-11.5% (inactive),
COC(=O)c1cnn2c(C(F)(F)F)cc(-c3ccco3)nc12,,20 µM (active)
CC(=O)c1ccccc1OCc1ccc(C(=O)c2ccccc2)cc1,-17.2% (inactive),
Cc1cccc(C(=O)N2c3nc(-c4ccco4)nn3C3(CCCCC3)[C@@H]3CCCC[C@@H]32)c1,-12.1% (inactive),
Cc1cccc(NC(=O)CSc2nc3c(c(=O)[nH]2)CCCC3)c1C,1.98% (inactive),
C#CCOCCOCCOCCNc1nc(N2CCN(C(=O)CCCCCCCCCCNC(=O)[C@H](CCCCN)n3cc(C)nn3)CC2)nc(N2CCN(C(=O)CCCCCCCCCCNC(=O)[C@H](CO)n3cc(CCCSC)nn3)CC2)n1,,89.1 µM (active)
CC(C)C1N=C2c3ccccc3N=C(SCC(=O)c3ccc(O)c(O)c3)N2C1=O (centres undefined),,2.24 µM (active)
C#CCOCCOCCOCCNc1nc(N2CCN(C(=O)C([C@@H](C)CC)n3cc(C(N)COC(=O)C(F)(F)F)nn3)CC2)nc(N2CCN(C(=O)[C@H](CCCCN)n3cc(C(N)CC(C)C)nn3)CC2)n1 (some centres undefined),-1.59% (inactive),
O=C(O)CCn1cc(/C=C/C(=O)c2ccc(Cl)cc2)c(-c2cccc(Br)c2)n1,,56.2 µM (active)
COc1ccccc1CNC(=O)CCCCn1c(=O)c2ccccc2n(CC(=O)Nc2cc(Cl)ccc2C)c1=O,8.51% (inactive),
O=C(NCC12CC3CC(CC(C3)C1)C2)c1cc2nc(-c3ccccc3)cc(C(F)(F)F)n2n1,0.579% (inactive),
